Data published in PubChem BioAssay (NCATS).
Records with an inconclusive call do not appear. Calls of active or inactive are those of the source. Calls come from the whole dose curve; as a rule, active = well fitted curve in the direction sought with a large enough effect; inconclusive = small, poorly fitted or top-dose-only effect, or another doubt; inactive = no such curve, though single readings can be large; an effect the other way counts as inactive or inconclusive.

Columns and labels:
[1] = HPAF-II 24hr Apoptosis Induction qHTS against the NCATS CANVASS Library (AID 1347356)
Text: (§1) Natural products and their derivatives continue to be wellsprings of nascent therapeutic potential. However, many laboratories have limited resources for biological evaluation, leaving their previously isolated or synthesized compounds largely or completely untested. To address this issue, the Canvass library of natural products was assembled (https://tripod.nih.gov/canvass), in collaboration with academic and industry researchers, for quantitative high-throughput screening (qHTS) across a diverse set of cell-based and biochemical assays. The pure (>85% purity by liquid chromatography/mass spectrometry [LC/MS]) Canvass library of 346 natural products were submitted by 45 academic laboratories and companies around the world. […] The library was formatted into 1536-well plates and evaluated in 50 qHTS (in an 11-pnt concentration series) bioassays with broad scope of disease-relevant mechanisms. The resulting data set from 50 different assays was then systematically analyzed to identify overall trends and specific natural products with interesting biological activities. […] The luminescence is proportional to the amount of caspase activity in the assay reaction. […]
(§2) Cancer Cell Apoptosis Assay 1. […] Luminescence signal was acquired via the ViewLux plate reader (PerkinElmer) using a clear filter, 20 second exposure and 2x binning settings.

[2] = HEK293 18hr Apoptosis Induction qHTS against the NCATS CANVASS Library (AID 1347357)
Method in brief: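 HEK293 cells (500 per well, DMEM with 10% FBS) were treated with natural products, incubated 18 hours at 37 degrees C, then caspase-3/7 activity was read by Caspase-Glo luminescence after 15 min at room temperature.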

[3] = HPAF-II 12hr Apoptosis Induction qHTS against the NCATS CANVASS Library (AID 1347358)
Text: as §1, §2

[4] = HEK293 24hr Apoptosis Induction qHTS against the NCATS CANVASS Library (AID 1347359)
Method in brief: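 Caspase-3/7 activation measured as luminescence from the DEVD-based Caspase-Glo reagent, 15 min at room temperature, following 24-hour compound treatment of HEK293 cells.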

[5] = HPAF-II 18hr Apoptosis Induction qHTS against the NCATS CANVASS Library (AID 1347360)
Method in brief: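 HPAF-II cells (500/well, DMEM + 10% FBS) were exposed to compounds for 18 hours at 37 degrees C. Caspase-3/7 activity was then read by Caspase-Glo 3/7 luminescence after 15 min at room temperature.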

[6] = HEK293 12hr Apoptosis Induction qHTS against the NCATS CANVASS Library (AID 1347361)
Method in brief: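 Read-out: Caspase-Glo 3/7 luminescence (DEVD substrate), 15 min RT. Preceded by 12 h compound exposure of HEK293, 500 cells/well, 11-pt qHTS titration; doxorubicin titration as control.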

[7] = test system: NAD(P)H diaphorase (Clostridium kluyveri); experiment: Diaphorse counterscreen qHTS: Assay Interference Panel against the NCATS CANVASS Library (AID 1347362)
Method in brief: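 Counterscreen for coupling-enzyme interference: resorufin fluorescence from resazurin/NADH turnover, read after 5 min at room temperature. Compounds were tested over an 11-point series after 15 min dark preincubation with diaphorase in PBS-Tween.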

[8] = target: Luciferin 4-monooxygenase (Photinus pyralis) (UniProt P08659); experiment: Firefly luciferase counterscreen qHTS: Assay Interference Panel against the NCATS CANVASS Library (AID 1347363)
Chain of Luciferin 4-monooxygenase (Photinus pyralis) (P08659 whole entry, looked up): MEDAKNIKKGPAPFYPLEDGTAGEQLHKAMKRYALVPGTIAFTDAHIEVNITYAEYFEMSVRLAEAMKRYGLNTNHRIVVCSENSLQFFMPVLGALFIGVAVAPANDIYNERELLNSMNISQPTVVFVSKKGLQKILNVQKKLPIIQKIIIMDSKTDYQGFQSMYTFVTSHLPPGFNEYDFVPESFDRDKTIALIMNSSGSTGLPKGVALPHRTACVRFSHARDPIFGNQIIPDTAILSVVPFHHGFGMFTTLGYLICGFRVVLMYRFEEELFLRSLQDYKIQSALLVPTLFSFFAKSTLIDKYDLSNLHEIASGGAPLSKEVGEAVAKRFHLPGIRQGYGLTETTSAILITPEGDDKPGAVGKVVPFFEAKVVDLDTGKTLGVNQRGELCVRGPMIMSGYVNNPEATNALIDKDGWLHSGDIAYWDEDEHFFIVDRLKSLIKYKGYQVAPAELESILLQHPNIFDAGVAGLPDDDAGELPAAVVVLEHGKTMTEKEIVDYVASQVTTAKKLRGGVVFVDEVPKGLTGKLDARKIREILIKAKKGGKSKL
Method in brief: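 Luminescence inhibition readout: compounds (11-point qHTS) sat 15 min at room temperature with substrate mix (0.013 mM luciferin and ATP), then firefly luciferase was added and signal read 5 min later.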

[9] = KB-8-5-11 Cancer Cell Toxicity qHTS against the NCATS CANVASS Library (AID 1347364); details: KB-8-5-11 MDR cells viability, CellTiter-Glo, 72 h; at 15.4 µM (top of the series); note: nearly all actives have a fitted effect of over 75% in size
Method in brief: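 CellTiter-Glo luminescence after 72 h exposure; 500 KB-8-5-11 cells/well, DMEM/10% FBS, 37C, 5% CO2; compounds in 11-pt qHTS. Follow-up confirmation included medium with 1uM tariquidar.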

[10] = SDT Cancer Cell Toxicity qHTS against the NCATS CANVASS Library (AID 1347365);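 note: SDT canine glioma cells 500 per well in 1536 well plates; nearly all actives have a fitted effect of over 60% in size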
Method in brief: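 Luminescent ATP read-out (CellTiterGlo) after 72 hr compound exposure of dog glioma SDT cells, 500 per well. Eleven-point titrations; bortezomib titration run alongside as control.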

Measured: outcome

C[C@@H]1O[C@@H](OC[C@H]2O[C@@H](Oc3c(-c4ccc(O)c(O)c4)oc4cc(O)cc(O)c4c3=O)[C@H](O)[C@@H](O)[C@@H]2O)[C@H](O)[C@H](O)[C@H]1O
inactive: [1] | [2] | [3] | [4] | [5] | [6] | [7] | [8] | [9] | [10]
